Assay [1] can be described thus: ATG_PPRE_CIS: Attagene CIS-FACTORIAL HepG2 Assay for human Peroxisome Proliferator-activated Response Element (PPRE) (AID 2282958). Particulars: HepG2 PPRE cis-element reporter, Attagene transcription factor profiling; actives raise or lower the signal. A digest of the protocol:
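HepG2 cells transiently transfected with multiplexed cis-element reporter units measure endogenous transcription factor activity. After 24 h compound exposure, reporter mRNA is quantified by RT-PCR, 6-FAM labeling, HpaI digestion and capillary electrophoresis; bidirectional fits are made against DMSO baseline.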

A short description of assay [2]: ATG_RORE_CIS: Attagene CIS-FACTORIAL HepG2 Assay for human RAR-related Orphan Receptor Element (RORE) (AID 2282959). The note with it: HepG2 Attagene cis-factorial RORE reporter, mRNA; actives raise or lower the signal. A digest of the protocol: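 HepG2 cells transiently transfected with multiple cis-element reporter transcription units, exposed to chemical for 24 h. Reporter mRNA quantified by RT-PCR, 6-FAM primer-extension labeling, HpaI digestion and capillary electrophoresis; bidirectional fit versus DMSO baseline.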

Assay [3] is described as follows: ATG_Sox_CIS: Attagene CIS-FACTORIAL HepG2 Assay for human SRY-box transcription factor (SOX) (AID 2282960). Particulars: HepG2 Attagene cis-factorial SOX reporter, mRNA; actives raise or lower the signal. A digest of the protocol: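 HepG2 cells transiently transfected with cis-element-driven multiple reporter transcription units, dosed 24 h; reporter mRNA measured by RT-PCR, FAM labelling, HpaI digestion and capillary electrophoresis. Bidirectional fit versus DMSO baseline.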

Assay [4] concerns the target Transcription factor Sp1 (Homo sapiens) (UniProt P08047). Put plainly: ATG_Sp1_CIS: Attagene CIS-FACTORIAL HepG2 Assay for human Specificity Protein 1 (Sp1) (AID 2282961). Particulars: HepG2 Sp1 cis-reporter transcription, actives raise or lower the signal. Put shortly:
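HepG2 cells transiently transfected with multiple reporter transcription units driven by cis-regulatory elements; Sp1-responsive reporter mRNA measured 24 h after dosing by RT-PCR and capillary electrophoresis fluorescence, fitted bidirectionally against DMSO baseline.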

Assay [5] in a line: ATG_SREBP_CIS: Attagene CIS-FACTORIAL HepG2 Assay for human Sterol Regulatory Element Binding (SREBP) (AID 2282962). The note with it: HepG2 Attagene cis-factorial SREBP reporter, mRNA; actives raise or lower the signal. Put shortly:
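mRNA induction of transfected cis-promoter reporters in HepG2 cells, 24 h post-dose. Detection: RT-PCR with 6-FAM-labelled products, HpaI digest, capillary electrophoresis. DMSO served as negative control and baseline.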

Assay [6] addresses Signal transducer and activator of transcription 3 (Homo sapiens) (UniProt P40763). Put plainly: ATG_STAT3_CIS: Attagene CIS-FACTORIAL HepG2 Assay for human Signal Transducer and Activator of Transcription 3 (STAT3) (AID 2282963). Particulars: HepG2, Attagene cis-factorial STAT3 reporter transcription; actives raise or lower the signal. Put shortly: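 HepG2 cells transiently transfected with multiple cis-element-driven reporter units report endogenous transcription factor activity. After 24 h compound exposure, reporter mRNA is measured by RT-PCR, 6-FAM labelling, HpaI digestion and capillary electrophoresis. Fitted bidirectionally versus DMSO.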

Assay [7] is described as follows: ATG_TCF_b_cat_CIS: Attagene CIS-FACTORIAL HepG2 Assay for human T-Cell-Factor with beta-catenin (TCF/b-cat) (AID 2282965). Particulars: HepG2 TCF/beta-catenin cis-reporter transcription, actives raise or lower the signal. A digest of the protocol: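 HepG2 cells transiently transfected with cis-promoter-driven multiplexed reporter units; reporter mRNA measured 24 h after dosing by RT-PCR, FAM labelling, HpaI digestion and capillary electrophoresis. Bidirectional fitting relative to DMSO baseline.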

Assay [8] can be described thus: ATG_TAL_CIS: Attagene CIS-FACTORIAL HepG2 Assay for human TAL Basal Promoter (AID 2282966).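 Note: background control endpoint measuring basal TAL promoter reporter mRNA not a specific factor.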 Particulars: HepG2 Attagene cis-factorial TAL promoter reporter; actives raise or lower the signal. A digest of the protocol: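 HepG2 cells were transiently transfected with promoter-driven multiplexed reporter units and dosed for 24 h. Reporter mRNA was measured by RT-PCR with capillary electrophoresis fluorescence; bidirectional fits used DMSO as baseline, serving as a background control.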

The nature of assay [9]: ATG_TGFb_CIS: Attagene CIS-FACTORIAL HepG2 Assay for human Transforming Growth Factor (TGF) (AID 2282967). Particulars: HepG2 Attagene CIS TGFb reporter, mRNA transcription; actives raise or lower the signal. Put shortly: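 Liver HepG2 line, cis-factorial reporter panel, 24 h dosing. Quantitation: RT-PCR products labeled with 6-FAM, cut with HpaI, resolved by capillary electrophoresis; DMSO-referenced bidirectional analysis.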

Assay [10] is described as follows: ATG_VDRE_CIS: Attagene CIS-FACTORIAL HepG2 Assay for human Vitamin D Receptor Element (VDRE) (AID 2282968). The note with it: HepG2 VDRE cis-reporter transcription, actives raise or lower the signal. A digest of the protocol: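 Transiently transfected HepG2 cells carrying cis-regulated reporter transcription units were exposed for 24 h. Reporter mRNA was measured by RT-PCR with fluorescent labelling and capillary electrophoresis, and fitted in both directions against DMSO.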

Assay [11] concerns the target X-box-binding protein 1 (Homo sapiens) (UniProt P17861). Briefly: ATG_Xbp1_CIS: Attagene CIS-FACTORIAL HepG2 Assay for human X-box Binding Protein 1 (XBP1) (AID 2282972). Particulars: HepG2 XBP1 cis-element reporter, Attagene multiplex; actives raise or lower the signal. Put shortly:
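Fluorescence-labelled cDNA fragments from reporter transcripts, separated by capillary electrophoresis, give the signal. Source: HepG2 cells transfected with promoter-driven reporter units, harvested 24 h post-dose. DMSO served as reference for bidirectional curve fitting.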

A short description of assay [12]: ATG_M_19_TRANS: Attagene TRANS-FACTORIAL HepG2 Assay for M19 Transcription Factor (Internal Marker) (AID 2282974; active = hit-call score of the fitted dose curve at least 0.9, where 1 is the maximum). The note with it: HepG2 Attagene TRANS-FACTORIAL M19 internal marker reporter. Put shortly: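 HepG2 cells transiently transfected with multiple GAL4-UAS reporter transcription units were exposed to chemicals for 24 h. Reporter mRNA was read by RT-PCR, 6-FAM primer extension, HpaI digestion and capillary electrophoresis; gain of signal fitted relative to DMSO.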

A short description of assay [13]: ATG_GAL4_TRANS: Attagene TRANS-FACTORIAL HepG2 Assay for GAL4 (Internal Marker) (AID 2282976; active = hit-call score of the fitted dose curve at least 0.9, where 1 is the maximum). Particulars: HepG2 Attagene TRANS GAL4 internal marker reporter. Put shortly: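 HepG2 cells transiently transfected with multiplexed GAL4-UAS reporter constructs were dosed for 24 h. Reporter mRNA was measured by RT-PCR, 6-FAM primer extension, HpaI digestion and capillary electrophoresis, and gain of signal was fitted relative to DMSO.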

The target of assay [14] is Estrogen-related receptor gamma (Homo sapiens) (UniProt P62508). Put plainly: ATG_ERRg_TRANS: Attagene TRANS-FACTORIAL HepG2 Assay for human Estrogen-Related Receptor gamma (ERRg) (AID 2282977; active = hit-call score of the fitted dose curve at least 0.9, where 1 is the maximum;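 note: hits increase reporter signal over DMSO so potencies reflect activators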). Particulars: HepG2 Attagene TRANS reporter, ERRg transactivation. Put shortly:
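HepG2 cells transiently transfected with multiplexed GAL4-UAS reporter units driven by chimeric NR-Gal4 proteins; 24 h exposure. Reporter mRNA quantified by RT-PCR, fluorescent labelling, HpaI digestion and capillary electrophoresis; gain of signal vs DMSO.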

The nature of assay [15]: ATG_TA_CIS: Attagene CIS-FACTORIAL HepG2 Assay for human TA Basal Promoter (AID 2282964). Particulars: HepG2 Attagene CIS-factorial TA basal promoter reporter; actives raise or lower the signal. A digest of the protocol: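 Background internal-marker endpoint from a 52-component HepG2 cis-reporter panel. Cells treated 24 h; reporter transcripts quantified via RT-PCR and CE fluorescence against DMSO baseline.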

Assay [16] deals with Estrogen receptor (Homo sapiens) (UniProt P03372). Briefly: ATG_ERa_TRANS: Attagene TRANS-FACTORIAL HepG2 Assay for human Estrogen Receptor alpha (ERa) (AID 2282970; active = hit-call score of the fitted dose curve at least 0.9, where 1 is the maximum). The note with it: HepG2 Attagene TRANS ERa GAL4 reporter, mRNA. Put shortly: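 HepG2 cells transiently transfected with multiplexed GAL4-UAS reporter units; ERa activity read via exogenous chimeric NR-Gal4 protein. After 24 hour compound exposure, reporter mRNA measured by RT-PCR with 6-FAM labelling and capillary electrophoresis; gain-of-signal fitted relative to DMSO.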

The target of assay [17] is Bile acid receptor (Homo sapiens) (UniProt Q96RI1). Put plainly: ATG_FXR_TRANS: Attagene TRANS-FACTORIAL HepG2 Assay for Farnesoid X Receptor (FXR) (AID 2282979; active = hit-call score of the fitted dose curve at least 0.9, where 1 is the maximum;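 note: hits raise reporter mRNA above DMSO so AC50 marks FXR activation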). Particulars: HepG2 Attagene TRANS FXR-GAL4 reporter transcription. A digest of the protocol: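 HepG2 cells transiently transfected with reporter constructs in which a chimeric FXR-GAL4 protein drives a GAL4-UAS reporter; 24 h compound exposure. Reporter mRNA measured by RT-PCR, FAM labelling, HpaI digestion and capillary electrophoresis; gain-of-signal versus DMSO.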

For assay [18], the target named is Glucocorticoid receptor (Homo sapiens) (UniProt P04150). Put plainly: ATG_GR_TRANS: Attagene TRANS-FACTORIAL HepG2 Assay for human Glucocorticoid Receptor (GR) (AID 2282978; active = hit-call score of the fitted dose curve at least 0.9, where 1 is the maximum;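 note: activators score as hits since higher reporter transcript over DMSO is fitted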). Particulars: HepG2 Attagene TRANS GR reporter, mRNA transcription. Put shortly: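 HepG2 cells transiently transfected with multiplexed reporter units in which chimeric NR-GAL4 proteins drive GAL4-UAS reporters; 24 h compound exposure. Reporter mRNA measured by RT-PCR, 6-FAM labelling, HpaI digestion and capillary electrophoresis; gain-of-signal fitted versus DMSO.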

The source of these data is PubChem BioAssay (EPA / NIEHS).

Results filed as inconclusive are left out. Active and inactive are the calls of the source. Rule for the calls, unless noted: active = hit-call score of the fitted dose curve at least 0.9, where 1 is the maximum; inactive = score below 0.9.

Sequence of Transcription factor Sp1 (Homo sapiens) (P08047 whole entry, looked up): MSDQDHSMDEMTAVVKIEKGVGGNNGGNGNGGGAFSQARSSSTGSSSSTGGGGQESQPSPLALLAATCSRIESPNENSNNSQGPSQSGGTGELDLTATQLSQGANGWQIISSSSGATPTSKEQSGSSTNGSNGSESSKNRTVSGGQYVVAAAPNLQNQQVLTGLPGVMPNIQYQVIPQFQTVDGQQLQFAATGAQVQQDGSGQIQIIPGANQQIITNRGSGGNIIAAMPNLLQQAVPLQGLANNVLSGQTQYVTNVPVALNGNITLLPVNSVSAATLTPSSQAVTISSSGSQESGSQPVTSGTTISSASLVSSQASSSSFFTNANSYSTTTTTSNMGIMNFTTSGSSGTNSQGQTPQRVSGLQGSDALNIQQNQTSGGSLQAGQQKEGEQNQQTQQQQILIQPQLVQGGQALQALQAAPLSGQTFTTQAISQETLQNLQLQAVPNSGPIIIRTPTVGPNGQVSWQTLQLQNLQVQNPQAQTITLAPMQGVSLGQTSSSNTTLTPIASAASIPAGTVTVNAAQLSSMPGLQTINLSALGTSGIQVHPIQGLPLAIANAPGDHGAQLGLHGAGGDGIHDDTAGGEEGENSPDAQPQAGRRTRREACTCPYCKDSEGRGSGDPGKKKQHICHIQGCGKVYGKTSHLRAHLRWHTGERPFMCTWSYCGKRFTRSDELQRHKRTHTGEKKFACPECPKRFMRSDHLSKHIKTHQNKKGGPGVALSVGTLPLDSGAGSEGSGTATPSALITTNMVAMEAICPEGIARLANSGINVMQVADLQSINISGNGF
Sequence of Signal transducer and activator of transcription 3 (Homo sapiens) (P40763 whole entry, looked up): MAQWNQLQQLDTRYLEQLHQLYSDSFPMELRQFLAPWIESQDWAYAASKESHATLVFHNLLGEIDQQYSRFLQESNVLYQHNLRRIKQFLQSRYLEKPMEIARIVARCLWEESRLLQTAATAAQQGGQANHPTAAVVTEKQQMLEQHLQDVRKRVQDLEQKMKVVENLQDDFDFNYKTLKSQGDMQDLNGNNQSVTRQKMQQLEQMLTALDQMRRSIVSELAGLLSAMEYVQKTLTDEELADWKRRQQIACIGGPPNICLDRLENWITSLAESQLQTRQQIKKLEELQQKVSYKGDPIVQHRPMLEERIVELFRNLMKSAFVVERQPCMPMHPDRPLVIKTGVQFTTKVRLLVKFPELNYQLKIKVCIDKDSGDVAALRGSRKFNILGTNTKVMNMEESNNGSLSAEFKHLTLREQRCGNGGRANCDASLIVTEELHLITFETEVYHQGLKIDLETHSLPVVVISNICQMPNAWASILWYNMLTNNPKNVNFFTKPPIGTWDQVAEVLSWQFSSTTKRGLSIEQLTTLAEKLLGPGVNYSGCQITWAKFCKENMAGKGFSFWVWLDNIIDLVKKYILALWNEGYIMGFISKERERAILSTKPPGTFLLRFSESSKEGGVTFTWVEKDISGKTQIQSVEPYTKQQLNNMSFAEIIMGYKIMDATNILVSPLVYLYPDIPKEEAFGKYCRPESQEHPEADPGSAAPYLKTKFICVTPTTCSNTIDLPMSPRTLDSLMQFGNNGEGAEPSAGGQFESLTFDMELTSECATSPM
Sequence of X-box-binding protein 1 (Homo sapiens) (P17861 whole entry, looked up, the tested form may be a part): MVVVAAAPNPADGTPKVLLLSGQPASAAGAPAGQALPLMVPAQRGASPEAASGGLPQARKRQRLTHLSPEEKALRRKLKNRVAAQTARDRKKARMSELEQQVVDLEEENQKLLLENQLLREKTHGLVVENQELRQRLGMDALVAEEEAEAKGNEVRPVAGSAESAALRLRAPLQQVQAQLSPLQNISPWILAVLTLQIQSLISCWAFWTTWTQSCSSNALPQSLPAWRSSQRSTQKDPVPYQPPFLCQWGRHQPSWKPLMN
Sequence of Estrogen-related receptor gamma (Homo sapiens) (P62508 whole entry, looked up, the tested form may be a part): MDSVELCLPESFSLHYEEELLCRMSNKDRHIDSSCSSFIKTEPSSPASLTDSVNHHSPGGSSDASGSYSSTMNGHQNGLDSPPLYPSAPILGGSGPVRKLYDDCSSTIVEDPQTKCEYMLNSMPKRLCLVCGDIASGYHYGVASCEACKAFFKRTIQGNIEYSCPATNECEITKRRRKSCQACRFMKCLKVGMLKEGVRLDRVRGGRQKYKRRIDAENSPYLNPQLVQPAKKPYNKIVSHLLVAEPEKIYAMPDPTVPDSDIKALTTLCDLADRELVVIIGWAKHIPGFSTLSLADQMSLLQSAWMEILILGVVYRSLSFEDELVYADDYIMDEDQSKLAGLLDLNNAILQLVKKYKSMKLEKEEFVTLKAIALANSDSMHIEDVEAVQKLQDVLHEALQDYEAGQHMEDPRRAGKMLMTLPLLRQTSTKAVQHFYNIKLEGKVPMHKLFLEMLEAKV
Sequence of Estrogen receptor (Homo sapiens) (P03372 whole entry, looked up, the tested form may be a part): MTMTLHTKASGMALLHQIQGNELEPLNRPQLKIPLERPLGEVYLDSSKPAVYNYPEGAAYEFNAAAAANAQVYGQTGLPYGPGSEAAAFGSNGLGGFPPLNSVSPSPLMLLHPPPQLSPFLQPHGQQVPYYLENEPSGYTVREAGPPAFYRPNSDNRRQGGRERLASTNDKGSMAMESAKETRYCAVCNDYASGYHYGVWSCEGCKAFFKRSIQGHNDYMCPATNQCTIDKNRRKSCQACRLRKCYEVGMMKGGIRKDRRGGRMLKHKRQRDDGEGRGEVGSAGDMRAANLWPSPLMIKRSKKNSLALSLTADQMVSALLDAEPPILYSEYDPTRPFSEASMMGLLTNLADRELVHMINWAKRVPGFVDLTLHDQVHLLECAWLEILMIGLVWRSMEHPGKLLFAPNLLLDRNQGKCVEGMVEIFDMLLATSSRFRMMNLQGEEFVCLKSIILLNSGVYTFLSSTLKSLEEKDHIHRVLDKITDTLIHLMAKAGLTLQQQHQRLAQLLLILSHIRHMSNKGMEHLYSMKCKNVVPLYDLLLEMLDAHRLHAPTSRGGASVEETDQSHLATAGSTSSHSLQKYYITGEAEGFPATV
Sequence of Bile acid receptor (Homo sapiens) (Q96RI1 whole entry, looked up, the tested form may be a part): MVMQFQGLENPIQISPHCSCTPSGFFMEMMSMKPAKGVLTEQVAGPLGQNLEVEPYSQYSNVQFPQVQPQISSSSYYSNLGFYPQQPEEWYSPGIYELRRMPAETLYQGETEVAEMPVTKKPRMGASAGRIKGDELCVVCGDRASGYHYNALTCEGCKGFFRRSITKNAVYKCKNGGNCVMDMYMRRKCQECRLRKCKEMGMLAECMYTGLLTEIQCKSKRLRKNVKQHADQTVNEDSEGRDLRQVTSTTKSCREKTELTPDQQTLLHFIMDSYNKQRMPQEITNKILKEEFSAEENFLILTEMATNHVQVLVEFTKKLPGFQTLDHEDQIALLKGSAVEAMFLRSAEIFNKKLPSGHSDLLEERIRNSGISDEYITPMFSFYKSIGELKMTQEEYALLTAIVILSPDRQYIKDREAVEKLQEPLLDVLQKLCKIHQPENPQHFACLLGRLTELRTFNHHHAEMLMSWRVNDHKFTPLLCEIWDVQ
Sequence of Glucocorticoid receptor (Homo sapiens) (P04150 whole entry, looked up, the tested form may be a part): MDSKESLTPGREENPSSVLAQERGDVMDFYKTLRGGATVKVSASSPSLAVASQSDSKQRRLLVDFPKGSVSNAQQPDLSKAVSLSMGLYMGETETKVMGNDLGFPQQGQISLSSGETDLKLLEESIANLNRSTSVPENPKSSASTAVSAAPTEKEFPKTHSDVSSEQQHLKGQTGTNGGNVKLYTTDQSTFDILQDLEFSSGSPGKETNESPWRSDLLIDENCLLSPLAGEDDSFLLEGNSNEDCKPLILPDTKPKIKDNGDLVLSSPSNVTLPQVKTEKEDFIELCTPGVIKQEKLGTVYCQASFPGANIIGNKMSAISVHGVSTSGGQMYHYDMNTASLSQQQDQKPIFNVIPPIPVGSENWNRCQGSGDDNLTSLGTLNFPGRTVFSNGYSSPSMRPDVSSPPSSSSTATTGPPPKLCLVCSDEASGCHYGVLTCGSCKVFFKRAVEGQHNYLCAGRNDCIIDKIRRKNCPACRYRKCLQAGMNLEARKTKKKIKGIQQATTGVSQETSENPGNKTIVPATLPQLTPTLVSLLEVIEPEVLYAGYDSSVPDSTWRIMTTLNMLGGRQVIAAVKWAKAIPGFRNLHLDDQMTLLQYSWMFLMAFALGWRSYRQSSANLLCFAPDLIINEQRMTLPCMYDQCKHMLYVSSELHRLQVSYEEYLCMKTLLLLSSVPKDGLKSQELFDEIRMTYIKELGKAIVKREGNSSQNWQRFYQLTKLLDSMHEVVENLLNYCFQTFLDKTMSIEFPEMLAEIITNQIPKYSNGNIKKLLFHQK

A word on the AC50: it is the concentration giving half of the maximal activity seen. Take `CC(C)(c1ccc(OCC2CO2)cc1)c1ccc(OCC2CO2)cc1` (configuration not stated): the molecule was called inactive in assay [1], in assay [3], in [4], in assay [6], in assay [9] and in assay [12]. In assay [13], the molecule was classed as inactive. For the same molecule, the AC50 is 33.4 µM (active) in [2]; 15.1 µM (active) in assay [5]; 49.7 µM (active) in [7]; 23.2 µM (active) in assay [8]; 24.9 µM (active) in assay [10]; 24.4 µM (active) in assay [11].

On to `C=CC(=O)N(C)C`, for which the result in assay [1], in assay [2], in [3], in [4], in assay [5] and in [6] was inactive. Also, the molecule was called inactive in assay [7], in assay [8], in assay [9], in [10], in [11] and in assay [12]. Further, the call in assay [13] and in assay [14] was inactive.

Turning to `Oc1c(I)cc(I)cc1I`, the AC50 in assay [1] is 64.2 µM (active); in [2] it was 31.1 µM (active); in assay [3], 160 µM (active); in assay [15], 55.8 µM (active); in assay [7], 25.9 µM (active); in assay [8], 76.1 µM (active). Also, the AC50 in assay [10] was 19 µM (active); in assay [11] it was 33.6 µM (active); in [17], 100 µM (active). Further, the molecule was called inactive in [4], in assay [5], in assay [9], in [16], in assay [12] and in [13]. Moreover, in [14], the molecule was called inactive.

Regarding `ClC(Cl)=C(Cl)C(Cl)=C(Cl)Cl`, the molecule was called inactive in assay [1], in [2], in [3], in [6], in assay [15] and in assay [8]. Besides, the molecule was called inactive in assay [9], in [16], in assay [12] and in assay [18]. The AC50 in [4] was 160 µM (active); in assay [5], 156 µM (active); in assay [7], 40.4 µM (active); in assay [11], 137 µM (active).
